WT yeast gro inh: growth inhibition of WT yeast, mitochondrial fusion screen; 2.1% of 190,000 active; inhibition, % at 10 µM; AID 1362; mitochondrial fusion phenotypic screen, WT strain; in the data active means inhibition above about 58%; tested in S. cerevisiae
RAM network inh: yeast RAM network inhibition; S. cerevisiae dse1pr::URA3 reporter, 5-FOA growth OD615, 2 d; analog-sensitive cbk1-as2 kinase mutant strain; inhibition, % at 50 µM; 1.8% of 190,000 active; AID 868;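 active means inhibition above a set limit, 3 SD over mean compound inhibition, cut at about 8.4% in these data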;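 further: 0% = DMSO-only wells with no growth and 100% = 10 µM 1-NA-PP1 full growth; inhibition rescues growth on 5-FOA so higher OD means more RAM inhibition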
Lmaj promast: Leishmania major promastigote growth inhibition | Leishmania major promastigotes, resazurin fluorescence viability | inhibition, % at 10 µM | 9% of 200,000 active; in the data active means inhibition above about 50%;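 further: promastigotes grown with compound for 44 hours at 28 °C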
CHOP inh: blocks CHOP induction under ER stress | CHO-K1 CHOP-promoter luciferase, tunicamycin-induced, 15-18 h | inhibition, % at 10 µM | 3.8% of 220,000 active;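 active means compounds that reduced the stress-induced luciferase reporter signal by more than about 70% of percent inhibition, limit read from the data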;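 further: 0% = tunicamycin plus vehicle and 100% = wells without tunicamycin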
Active calls of the source: *. Hits are enriched below; roughly 13% of the tested compounds scored in any of these assays.

Results for O=C(NCc1ccccc1)c1c(O)c2cccc3c2n(c1=O)CCC3 ?
WT yeast gro inh: -6; RAM network inh: 1; Lmaj promast: -10; CHOP inh: 34

How did COCCNC(=O)C(=O)N/N=C(\C)CC(=O)Nc1cccnc1 do in these assays?
WT yeast gro inh: -5; RAM network inh: 1; Lmaj promast: 0; CHOP inh: 19

What do the screens show for `COC(=O)C1C(=O)C2=C(CC1C)NC(C)=C(C(=O)OC1CCCC1)C2c1ccc(N(C)C)cc1` (centres undefined)?
WT yeast gro inh: 57; RAM network inh: 0; Lmaj promast: 59*; CHOP inh: -18

Results for COc1cc(/C=C/C(=O)CC(=O)/C=C/c2ccc(O)c(OC)c2)ccc1O ?
WT yeast gro inh: 0; RAM network inh: 8.7*; Lmaj promast: 49; CHOP inh: 13

What do the screens show for `CC(=O)C1=C(O)C(=O)N(c2cc(C(C)(C)C)on2)C1c1ccc(Br)cc1` (centres undefined)?
WT yeast gro inh: -3; RAM network inh: 4; Lmaj promast: 12; CHOP inh: -15

How did O=C(CCc1ccccc1)Nc1nnc(-c2ccc3c(c2)CCCC3)o1 do in these assays?
WT yeast gro inh: 66*; RAM network inh: 1; Lmaj promast: 12; CHOP inh: 94*

What do the screens show for `COc1ccc(-c2cn3cccnc3n2)cc1NC(=O)c1ccc(Br)o1`?
WT yeast gro inh: 5; RAM network inh: 1; Lmaj promast: 99*; CHOP inh: 86*

What do the screens show for `O=C(Cn1nc(-c2ccccc2)ccc1=O)Nc1ccc(-n2cnnn2)cc1`?
CHOP inh: -19

Results for Cc1nc2ccc(NC(=O)c3cncc(Br)c3)cc2s1 ?
CHOP inh: 25

How did Oc1ccc(-c2csc(Nc3ncccn3)n2)c(O)c1 do in these assays?
WT yeast gro inh: 8; RAM network inh: 6; Lmaj promast: 2; CHOP inh: 94*

How did Cc1ccc(OCCCCn2c(CO)nc3ccccc32)cc1 do in these assays?
WT yeast gro inh: 13; RAM network inh: 2; Lmaj promast: 56*; CHOP inh: 30

Results for COc1ccc(CC(=O)OCC(=O)Nc2ccc(N3CCOCC3)cc2)cc1 ?
CHOP inh: 1

What do the screens show for `CCCCn1c2c(c(=N)c3ccccc31)CCC2`?
CHOP inh: 10

Results for O=C(CCl)N(Cc1ccccc1)c1ccccc1 ?
WT yeast gro inh: -29; RAM network inh: 3; Lmaj promast: 79*; CHOP inh: -83

What do the screens show for `COc1cc([N+](=O)[O-])ccc1NC(=O)Cc1ccccc1`?
WT yeast gro inh: -4; RAM network inh: -1; Lmaj promast: 10; CHOP inh: 5

How did CCC(C)C(NC(=O)c1ccccc1NC(=O)c1ccccc1)C(=O)N1CCOCC1 (centres undefined) do in these assays?
WT yeast gro inh: 9; RAM network inh: 1; Lmaj promast: 53*; CHOP inh: 42

Results for Cc1cc2nn(-c3cccc4ccccc34)nc2cc1N ?
WT yeast gro inh: 7; RAM network inh: 3; Lmaj promast: 3; CHOP inh: -17

How did CN(Cc1ccccc1)C(=O)c1ccco1 do in these assays?
WT yeast gro inh: -13; RAM network inh: 2; Lmaj promast: -13; CHOP inh: 0

Results for CC(C)[C@H](NC(=O)c1ccccc1)C(=O)OCC(=O)N1CC2(C)CC1CC(C)(C)C2 (some centres undefined) ?
WT yeast gro inh: -12; RAM network inh: -1; Lmaj promast: 53*; CHOP inh: 40

What do the screens show for `O=C(NC(=S)Nc1ccccc1N1CCCCC1)c1cccs1`?
WT yeast gro inh: 41; RAM network inh: 2; Lmaj promast: 91*; CHOP inh: 42

What do the screens show for `O=C(Oc1ccc(/C=N/Nc2ccccc2)cc1)c1ccccc1`?
WT yeast gro inh: 23; RAM network inh: 3; Lmaj promast: 50; CHOP inh: 5

How did O=C(Nc1nnc(C2CC2)s1)c1cc(S(=O)(=O)N2CCCCC2)ccc1N1CCOCC1 do in these assays?
CHOP inh: 3

How did Nc1ncnc(N2CCc3ccccc32)c1[N+](=O)[O-] do in these assays?
WT yeast gro inh: 1; RAM network inh: 2; Lmaj promast: -3; CHOP inh: 52

What do the screens show for `C=C1N(c2cccc(Cl)c2)C(=O)OC1(C)C`?
WT yeast gro inh: -6; RAM network inh: 0; Lmaj promast: -6; CHOP inh: -14

Bioassay records from PubChem.
